target: Probable ATP-dependent RNA helicase DDX23 (UniProt Q9BUQ8); assay: cross-link between two proteins; cross-linking mass spectrometry; other
Sequence (Q9BUQ8 whole entry): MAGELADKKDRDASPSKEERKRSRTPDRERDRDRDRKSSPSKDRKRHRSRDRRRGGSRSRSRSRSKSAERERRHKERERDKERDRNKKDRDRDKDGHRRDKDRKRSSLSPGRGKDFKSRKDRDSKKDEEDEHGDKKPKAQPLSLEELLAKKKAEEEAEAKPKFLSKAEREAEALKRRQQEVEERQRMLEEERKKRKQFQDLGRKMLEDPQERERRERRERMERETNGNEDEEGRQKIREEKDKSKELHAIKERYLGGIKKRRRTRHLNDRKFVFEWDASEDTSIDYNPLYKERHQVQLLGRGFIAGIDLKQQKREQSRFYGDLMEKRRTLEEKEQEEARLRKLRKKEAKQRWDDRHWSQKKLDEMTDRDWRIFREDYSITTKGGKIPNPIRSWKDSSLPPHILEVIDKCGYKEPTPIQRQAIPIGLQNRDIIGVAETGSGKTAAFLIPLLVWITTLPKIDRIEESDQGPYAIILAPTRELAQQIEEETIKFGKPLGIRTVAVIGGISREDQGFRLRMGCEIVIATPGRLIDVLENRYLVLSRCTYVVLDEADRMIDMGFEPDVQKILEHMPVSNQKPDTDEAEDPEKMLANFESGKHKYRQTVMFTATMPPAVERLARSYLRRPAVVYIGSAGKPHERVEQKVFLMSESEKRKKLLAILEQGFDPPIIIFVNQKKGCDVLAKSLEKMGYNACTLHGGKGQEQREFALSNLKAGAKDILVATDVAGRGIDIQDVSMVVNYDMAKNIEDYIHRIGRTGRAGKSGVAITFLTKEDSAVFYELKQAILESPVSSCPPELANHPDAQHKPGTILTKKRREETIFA

Substance	listed as a hit
116 kDa U5 small nuclear ribonucleoprotein component, Q15029	yes
Pre-mRNA-processing factor 6, O94906	yes
U4/U6.U5 tri-snRNP-associated protein 1, O43290	yes
U5 small nuclear ribonucleoprotein 200 kDa helicase, O75643	yes

Reference: article PMC10954555
